Pf Dd2 growth – Plasmodium falciparum Dd2 growth inhibition; P. falciparum Dd2 growth, SYBR Green, 72 h; Potency, µM (series often up to 28.9 µM), for inactives: at the highest dose activity, negative = inhibition, usual class: inhibitors; 120,000 compounds, 4.3% hits; AID 1347417; active = well fitted inhibition curve with a large enough effect;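 also: plate controls were DMSO vehicle for no effect and reference drug for full effect; nearly all actives have a fitted effect of over 65% in size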
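Readout: SYBR Green fluorescence, 485 nm excitation, 535 nm emission, after ~16 h lysis at 37C. Before that, Dd2-infected red cells (2.5% hematocrit) grew 72 h with compound, 29 uM top final concentration.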
Starred values were filed as active, the others as inactive; i = inactive; ! = not confirmed by another sample; [ ] = remark or other dose. The entries come from a sample that favours hits as a whole. Potency is read from the fitted curve at half-maximal effect.

SMILES | Pf Dd2 growth
O=C(C1CC1)N1CCn2c(nn(-c3ccc([N+](=O)[O-])cc3)c2=O)C1 | 1%[44.1 µM]
COc1cccc(-c2ccccc2NC(=O)C2CCN(CC=C(C)C)CC2)c1 | 5.6µM*
CC(C)(C)OC(=O)N1CCC(c2c(C(=O)NCCN3CCCC3)cnn2-c2ccc(Cl)cc2)CC1 | 7.1µM*
CCOC(=O)N1CCc2c(sc3c2c(=O)n(-c2ccc(CC)cc2)c(=O)n3Cc2cccc(Cl)c2)C1 | -26%
COCCn1ncc(N2CCCC(CC(=O)NC3CCCCC3)C2)cc1=O (stereo unspecified) | -16%
O=C1Nc2ccccc2CC12CCCN2CC1CCCCC1 (stereo unspecified) | 7.1µM*
Cc1cc(Nc2cccc(C(F)(F)F)c2)nc2ccc(NC(=O)Cc3ccc(Cl)cc3)cc12 | 11µM*
COc1ccc(NC(=O)Cc2ccc(N(Cc3ccc(C)cc3)C(=O)c3ccco3)cc2)cc1 | 4.5µM*
CCN1c2cc(C(=O)N3CCSCC3)ccc2C(=O)N2CCCCCC21 (stereo unspecified) | 5%
CCC(O)C(=O)N1CCc2onc(-c3ccc(-c4ccccc4)cc3)c2C1 (stereo unspecified) | -22%
CCCNC(=O)N[C@@H]1C[C@H](COc2cccc(C)n2)[C@@H](O)[C@H]1O | 18%[44.1 µM]
CS(=O)(=O)N1CCC(Cc2ccc(C(=O)O)cc2)CC1 | 1%
O=C(NCc1ccnc2[nH]ccc12)c1ccc(Cl)cc1 | -12%[44.1 µM]
C=CCN(C)C[C@H]1CN2CC[C@H]1C[C@@H]2CNC(=O)COC | i
CCOC(=O)C1CCN(C(=O)Cc2cccn2-c2cccc(Cl)c2)CC1 | -16%
COc1cccc(CC2(CO)CCCN(c3ccc(-c4nccn4C)nn3)C2)c1 (stereo unspecified) | 8.9µM*
CSc1cccc(NC(=O)Cn2c(N3CCCCC3)nc(C)c(C)c2=O)c1 | i
CN(C)c1ccc(-c2nc(C3CC(=O)N(c4ccc(F)cc4)C3)no2)cc1 (stereo unspecified) | 27%
CCOC(=O)c1cnc2ccccc2c1Nc1ccc(N2CCOCC2)cc1 | 28%
COCc1nc(CCNS(=O)(=O)c2ccc(F)cc2)no1 | 49%
Cc1ccc(-c2nc3ccccn3c2Nc2ccc3c(c2)OCCO3)o1 | -20%
CN(C)C(=O)CC1CCCCN(Cc2ccccc2)C1=O (stereo unspecified) | 12%
O=c1c2nc(-c3ccncc3)ccc2ncn1-c1ccccc1 | -17%[44.1 µM]
Cc1nc([C@H]2CCN(Cc3sccc3C)C[C@H]2NC(=O)C2CCOCC2)n[nH]1 | i
Cn1cc(CCC(=O)NCc2ccc(Cl)cc2)c2ccccc21 | 29%
SMILES | Pf Dd2 growth
COCC(=O)N1CCCN(c2nc3ncccc3o2)CC1 | -3%[44.1 µM]
COc1cc2c(cc1OC)C(CNC(=O)c1cccs1)N(C(=O)Nc1ccccc1F)CC2 (stereo unspecified) | i
Cc1cnc(CCNC(=O)c2ccc(C#N)cc2)n1C1CCC1 | -23%
CC(C)CC(=O)Nc1ccc2nc(SCC(=O)N3CCOCC3)sc2c1 | -13%
COc1ccc(Nc2nc3ccc(Cl)cc3nc2-n2nc(C)cc2C)cc1 | 44%
CCn1ncc(C(=O)N2CCCCCCNC(=O)CC2)c1C | -13%
Cc1ccc(CN2CCc3oc(C)c(C(=O)NCCN4CCCCC4)c3C2)cc1 | 1.4µM*
O=C1CN(C(=O)Cc2ccccc2)C(c2ccc(F)cc2)c2cc(Br)ccc2N1 (stereo unspecified) | i
COc1ccc(CN2CCC3(CC2)C(=NC2CCCC2)NC(=O)N3c2cc(F)cc(F)c2)cc1 | -12%
Cc1cc(NC(=O)Cn2nc3n(c2=O)CCCC3)no1 | i
COc1ccc(-n2c(SCC(=O)NCc3ccc(C)cc3)nc3n[nH]c(C)c3c2=N)cc1 | 10µM*
O=C1Cc2c(-c3ccsc3)n[nH]c2CN1Cc1ccccc1 | 5.6µM*
O=C(C1CC(=O)N(C2CC2)C1)N1CCC(Oc2cccc(Cl)c2)CC1 (stereo unspecified) | -1%
CCC1Oc2ccc(NC(=O)c3cccc(F)c3)cc2CN(Cc2ccccc2F)C1=O (stereo unspecified) | -6%
COc1ccc(C(=O)N[C@@H]2CCC[C@@H]2C(=O)NCc2ccc3c(c2)OCO3)cn1 | -7%
Fc1cccc(-c2nnn3c2nc(NCc2ccc4c(c2)OCO4)c2ccccc23)c1 | 8%
CCN(CC)C(=O)N1CCCN(C(=O)C2CC2)C(c2ccccc2)CC(=O)NCC1 (stereo unspecified) | -19%
COCCn1c(COc2ccc3c(c2)ncn3C)nnc1C1CC(N)C1 (stereo unspecified) | -17%
Cc1nn(C)c(C)c1CCN(C)C(=O)c1ccc(N2CC3CC(C2)[C@H]2CCCC(=O)N2C3)nc1 (stereo partly specified) | 2%
COC(=O)c1cccc(C(=O)N[C@H]2CO[C@H]3[C@@H]2OC[C@H]3OC(=O)Nc2ccc(Oc3ccccc3)cc2)c1 | -25%
COc1ccc(NC(=O)N2c3ccccc3CC2c2nc(C3CC3)no2)cc1OC (stereo unspecified) | i[5.79 µM]
CN(C)Cc1nc(C(=O)N2CCC3(CC2)[C@H](O)C[C@@H]3O)cs1 | -13%
CCNC(=O)Cn1c(-c2cccs2)cc2ccccc21 | 10%
Cn1ccc2cc(-c3ccc4ncn(Cc5ccccn5)c(=O)c4n3)ccc21 | i
CCOc1ccc(Nc2nc(Nc3ccc(OCC)cc3)nc(N3CCOCC3)n2)cc1 | -15%
SMILES | Pf Dd2 growth
CCc1nccn1CC(=O)Nc1nn(C)c2cccc(Oc3cccnc3)c12 | -11%
COc1ccc(OC)c(CN2CCN(Cc3ccccc3F)C(CCO)C2)c1 (stereo unspecified) | i
Cc1cc(C(=O)N(CCC(=O)NCc2ccccc2)CCC(C)C)c(C)o1 | -15%
CCOC(=O)N1CCC(NC(=O)c2cnn(-c3ccc(C)cc3)c2C2CCN(C(=O)OC(C)(C)C)CC2)CC1 | 11µM*
CCCCS(=O)(=O)c1nc(-c2ccc(Br)cc2)cc(-c2ccccc2)c1C#N | 5µM*
Cn1cc(CC(=O)N2CCCc3ncc(C(=O)Nc4cccc(C(F)(F)F)c4)cc32)c2ccccc21 | i
COc1cccc(CN2Cc3nc(N(C)c4ccccc4)ccc3OCC2=O)c1 | 15%[44.1 µM]
Cc1cccc(C)c1OCCCCn1c(C2CC(=O)N(c3ccc(F)cc3)C2)nc2ccccc21 (stereo unspecified) | i
N#Cc1cccc(C(=O)Nc2ccc([C@@H](O)[C@H]3COCC(=O)N3Cc3ccc(F)cc3)cc2)c1 | -18%
CCNC(=O)N[C@H]1C[C@@H](Cc2cc(CN3CCCCC3)on2)C1(C)C | -23%[44.1 µM]
CC(C)c1ccc(NC(=O)c2ccc3c(c2)CCN3S(=O)(=O)c2ccccc2)cc1 | 8.9µM*
COCCCNC(=O)N1CCN(C(=O)N2CC3CC(C2)[C@H]2CCCC(=O)N2C3)CC1 (stereo partly specified) | i
Cc1cccc(C)c1Nc1c(-c2ccc(N3CCOCC3)cc2)nc2ncccn12 | -6%
Cc1cc2[nH]c(=O)c(=O)[nH]c2cc1S(=O)(=O)N1CCN(c2cccc(C)c2C)CC1 | 7.9µM*

From PubChem
